# Assay results from paper PMC8384837, “Expanding the binding specificity for RNA recognition by a PUF domain”.
# Target: PUM1 PUF domain R5-KGK (Homo sapiens, UniProt Q14671 828-1176, C1007K;R1008G;Q1011K)
# Experiment: yeast three-hybrid, YBZ-1, SC-Leu-His + 0.5 mM 3-AT, 4 days
# Settings: tags: N-Gal4 AD-HA kept; label: inside an RPR1-promoter hybrid RNA with tandem MS2 sites; ssRNA
# Method in brief: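 Pumilio-1 PUF domain libraries, randomized (NNK) at the three base-contacting residues of each repeat, were co-expressed with matching RNA elements from a centromeric plasmid in strain YBZ-1 (LexA–MS2 coat fusion, HIS3 reporter). Transformants were plated on SC-Leu (input) and SC-Leu-His + 0.5 mM 3-AT (selection) for four days, and repeat regions were PCR-amplified and Illumina-sequenced. The interaction score is the log2 change in variant frequency from input to selection, with pseudocount 1 where absent.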
row,Sequence,binding signal
1,GGCUAGAACUAGUGGAUCCCCCGGCGCCCGGCGGCUCGAGCCCGGGUAAGUGUAAAUAGUCUGCAUGCCGCCGGGCGCCAUGCCUGCAGGUCGACUCUAGAAAACAUG,1.56 log2 enrichment (interaction score)
2,GGCUAGAACUAGUGGAUCCCCCGGCGCCCGGCGGCUCGAGCCCGGGUAAGUGUCAAUAGUCUGCAUGCCGCCGGGCGCCAUGCCUGCAGGUCGACUCUAGAAAACAUG,4.24 log2 enrichment (interaction score)
3,GGCUAGAACUAGUGGAUCCCCCGGCGCCCGGCGGCUCGAGCCCGGGUAAGUGUUAAUAGUCUGCAUGCCGCCGGGCGCCAUGCCUGCAGGUCGACUCUAGAAAACAUG,1.81 log2 enrichment (interaction score)
